{"source": "PubChem BioAssay (NCATS)", "note": "Inconclusive results are not listed. Calls of active or inactive are those of the source. The call rests on the fitted dose curve; in most records, active means well fitted curve in the direction sought with a large enough effect; inconclusive means small, poorly fitted or top-dose-only effect, or another doubt; inactive means no such curve, though single readings can be large or run the other way. Numbered stars: 1 amine (or outer) side, 2 acyl side, 3 side chain; on linkers, the order of the positions; unused ones are H or OH. Bridge positions count the residues as written; N and C are the ends. Square brackets hold non-standard residues; d marks the D form. Peptide text beside a SMILES is read from it. ξ: configuration not given here. Phe(3R-OH) = O=C([C@@H](N[*:1])[C@H](O[*:3])c1ccccc1)[*:2]; NMeTrp(4-OMe) = CN[C@@H](Cc1c[nH]c2cccc(OC)c12)C(=O)O; ξThr(3R)(O-yl) = C[C@@H](O[*:3])C(N[*:1])C(=O)[*:2]; NMeThr(3ξ) = CN[C@H](C(=O)O)C(C)O; NMeL = CN[C@@H](CC(C)C)C(=O)O; NMeV = CN[C@H](C(=O)O)C(C)C; ξIle = CC[C@H](C)C(N)C(=O)O; ξV = CC(C)C(N)C(=O)O"}
{"assay": "qHTS for inhibitors of Wild type Zika virus screened against the NCATS CANVASS Library (AID 1347396);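 further: ATP luminescence of surviving cells so rescue from viral cell killing; on the % scale 0 is the no-effect control and ±100 the full control effect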", "settings": "Vero cells, Zika virus CPE, CellTiter-Glo, 72 h; series mostly up to 45.9 µM; activity change, negative = antiviral: at the top concentration", "excerpt": "Natural products and their derivatives continue to be wellsprings of nascent therapeutic potential. However, many laboratories have limited resources for biological evaluation, leaving their previously isolated or synthesized compounds largely or completely untested. To address this issue, the Canvass library of natural products was assembled (https://tripod.nih.gov/canvass), in collaboration with academic and industry researchers, for quantitative high-throughput screening (qHTS) across a diverse set of cell-based and biochemical assays. The pure (>85% purity by liquid chromatography/mass spectrometry [LC/MS]) Canvass library of 346 natural products were submitted by 45 academic laboratories and companies around the world. We collected pure natural products to circumvent deconvolution and structure elucidation due to time and resource limitations. The library was formatted into 1536-well plates and evaluated in 50 qHTS (in an 11-pnt concentration series) bioassays with broad scope of disease-relevant mechanisms. The resulting data set from 50 different assays was then systematically analyzed to identify overall trends and specific natural products with interesting biological activities. Reported herein are the results of each individual qHTS and their corresponding assay protocol. Vero cells were infected with wild type Zika virus and at 72 hours post-infection viral cytotoxicity was assayed using CellTiter Glo. National Center for Advancing Translational Sciences (NCATS), Rockville, MD National Institute of Health (NIH), Bethesda, Maryland\nZika virus infection assay protocol: 1. In a white-solid bottom 1536-well tissue culture plate (Corning 7494), 3 uL of Vero 766 cells derived (African Green Monkey) were dispensed using a Multidrop Combi (Thermo Fisher Scientific) at a final concentration of 1000 cells / well. 2. The assay plates were incubated overnight at 37C, 5% CO2, 95% humidity to acclimate and attach. 3. […] of compounds (in DMSO; columns 5-48) were pin transferred into the assay plates using the Kalypsis pin tool (Wako USA) equipped with a 1536-well pin heads. This yields a final concentration range of 0.001 - 77 uM. 4. In a biosafety cabinet, the desired MOI Zika virus was calculated and 2 uL of 2.5x Zika virus was dispensed into columns 1, 2 and 5 - 48 using the Multidrop Combi dispenser. Two microliters of media + vehicle was dispensed into columns 3 and 4 as positive controls (no infection, 100% inhibition). The assay plates were sealed with breathable film. 5. The assay plates were incubated for 72 hours at 37C, 5% CO2, 95% humidity. 6. In a biosafety cabinet, the seals were removed by Xpeel Automated Plate Seal Remover (Brooks Life Sciences) and 2.5 uL of CellTiter Glo reagent (Promega) was dispensed into the wells (columns 1 - 48, rows 1 - 32). 7. Luminescence signal was obtained via the ViewLux plate reader (Perkin Elmer) using the clear emission filter and 1x binning, 2 seconds exposure settings."}
{"smiles": "CC(=O)NC[C@@H]1O[C@H](CC/C=C(C)/C(C)=C/C=O)[C@H](C)C[C@H]1O", "activity change, negative = antiviral": "9.81% (inactive)"}
{"smiles": "CCCCCC[C@H](CCCCC[C@@H](O)C(N)=O)OC(=O)[C@@H]1CC=CN1C(=O)c1ccccc1O", "activity change, negative = antiviral": "6.47% (inactive)"}
{"smiles": "O=C(O)CC1OC(=O)c2c(O)cccc21", "note": "(stereo not given)", "activity change, negative = antiviral": "3.2% (inactive)"}
{"smiles": "C[C@@H]1O[C@@H](O[C@@H]2[C@@H](O)[C@H](O[C@@H]3[C@@H](O)[C@@H](O)C(O[C@H]4[C@H](OC(=O)[C@]56CCC(C)(C)C[C@H]5C5=CCC7[C@@]8(C)C[C@H](O)[C@H](O[C@@H]9C[C@H](CO)[C@@H](O)[C@H](O)[C@H]9O)[C@@](C)(CO)C8[C@H](O)C[C@@]7(C)[C@]5(C)CC6)OC[C@H](O)[C@@H]4O)O[C@H]3C)OC[C@H]2O)[C@H](O)[C@H](O)[C@H]1O", "note": "(stereo not given in full)", "activity change, negative = antiviral": "-6.79% [at 27.4 µM] (inactive)"}
{"smiles": "O=Cc1ccc2n1C[C@@]1(C[C@H](O)[C@@H](CO)O1)OC2", "activity change, negative = antiviral": "-6.96% (inactive)"}
{"smiles": "CC1(C)C=Cc2c(ccc3c2OC[C@@H](c2ccc(O)cc2O)C3)O1", "activity change, negative = antiviral": "19.6% (inactive)"}
{"smiles": "C=C1C[C@@]23C=CC(=O)[C@@](C)(CCC(=O)Nc4c(O)ccc(C(=O)O)c4O)C2C[C@@H]1C(O)C3", "note": "(stereo not given in full)", "activity change, negative = antiviral": "-5.29% (inactive)"}
{"smiles": "C[C@@]12CCC[C@@](C)(C(=O)O)[C@H]1CC[C@]13C[C@H]4C[C@H](O[C@@]4(C)C1)[C@H]32", "activity change, negative = antiviral": "1.47% (inactive)"}
{"smiles": "O=C(O)[C@@]12COC3(O)C1CCN1CC[C@H]3[C@@H]1c1c2[nH]c2ccccc12", "activity change, negative = antiviral": "-1.57% (inactive)"}
{"smiles": "COc1ccc([C@@H]2c3cc(OC)c(OC)cc3C(=O)C(C)C2C)cc1OC", "note": "(stereo not given in full)", "activity change, negative = antiviral": "0.539% (inactive)"}
{"smiles": "C=C(C)[C@@H]1CC[C@]2(C)CC[C@]3(C)[C@H](CC[C@@H]4[C@@]5(C)CC[C@H](O)C(C)(C)[C@@H]5CC[C@]43C)[C@@H]12", "Potency": "inactive"}
{"smiles": "COc1cc(O)c2c3c(c(O)cc(C)c13)C(=O)OC2", "activity change, negative = antiviral": "13.1% (inactive)"}
{"smiles": "CC[C@H](C)C(NC(=O)[C@@H](NC)C(C)C)C(=O)NC1C(=O)N(C)[C@@H](C(C)O)C(=O)N[C@@H](C(C)C)C(=O)N(C)[C@@H](CC(C)C)C(=O)NC(C(C)C)C(=O)N(C)[C@@H](C(C)C)C(=O)N(C)[C@@H](Cc2c[nH]c3cccc(OC)c23)C(=O)N[C@@H](C(C)C)C(=O)N[C@@H]([C@H](O)c2ccccc2)C(=O)N[C@@H](C(C)C)C(=O)O[C@@H]1C", "note": "(stereo partly drawn) (H-[NMeV][ξIle][ξThr(3R)(O-yl)][NMeThr(3ξ)]V[NMeL][ξV][NMeV][NMeTrp(4-OMe)]V[Phe(3R-OH)]V; ester 3-C)", "activity change, negative = antiviral": "-0.0524% (inactive)"}
{"smiles": "C/C=C1/CC[C@@H]2c3[nH]c4ccccc4c3CCN2C1", "activity change, negative = antiviral": "-0.589% (inactive)"}
{"smiles": "O=C1c2c(O)cc(O)cc2O[C@@H](c2ccc(O)cc2)[C@@H]1c1c(O)cc(O)c2c(=O)cc(-c3ccc(O)c(O)c3)oc12", "activity change, negative = antiviral": "-23.7% (inactive)"}
{"smiles": "CCC1=C2CCCN3C(=O)O[C@H]([C@H]1OC(C)=O)[C@H]23", "activity change, negative = antiviral": "8.34% (inactive)"}
{"smiles": "CCCCCCCCCCCCCCCC(=O)OC/C=C(\\C)CCCC(C)CC(C)C(C)C", "note": "(stereo not given)", "activity change, negative = antiviral": "-2.25% (inactive)"}
{"smiles": "CO[C@@H]1[C@H](O)[C@@H](C)O[C@@H](OC[C@H]2/C=C/C=C/C(=O)C(C)C[C@H](C)C(O[C@@H]3O[C@H](C)CC4(OC(=O)O[C@@H]4C)C3O)[C@@H](C)/C=C/C(=O)OC2C)[C@@H]1OC", "note": "(stereo not given in full)", "activity change, negative = antiviral": "0.862% (inactive)"}
{"smiles": "C[C@@]12C[C@@H](C[C@H]3C(=O)O[C@@H](c4ccoc4)[C@H](OC(=O)c4ccccc4)[C@@H]31)OC2=O", "activity change, negative = antiviral": "-6.96% (inactive)"}
{"smiles": "O=c1cc(-c2ccc(O)c(O[C@@H]3O[C@H](CO)[C@@H](O)[C@H](O)[C@H]3O)c2)oc2cc(O[C@@H]3O[C@H](CO)[C@@H](O)[C@H](O)[C@H]3O)cc(O)c12", "activity change, negative = antiviral": "-6.96% (inactive)"}
{"smiles": "C[C@@H]1C(=O)[C@]23CC[C@H]1C[C@]21O[C@H]2C(C)(C)C=CC(=O)[C@@]23COC1=O", "activity change, negative = antiviral": "4.42% (inactive)"}
{"smiles": "C[C@@H]1O[C@@H](Oc2c(-c3ccc(O)cc3)oc3cc(O)cc(O)c3c2=O)[C@H](O)[C@H](O)[C@H]1O", "activity change, negative = antiviral": "3.04% (inactive)"}
{"smiles": "C=C1C[C@@]23C=CC(=O)[C@@](C)(CCC(=O)Nc4c(O)ccc(C(=O)O)c4O)C2C[C@@H]1CC3", "note": "(stereo not given in full)", "activity change, negative = antiviral": "16.2% (inactive)"}
{"smiles": "C=C1[C@H]2CC[C@@]3(C=CC(=O)[C@@](C)(CCC(=O)Nc4c(O)ccc(C(=O)O)c4O)C3C2)[C@H]1O", "note": "(stereo not given in full)", "activity change, negative = antiviral": "-4.09% (inactive)"}
{"smiles": "C=C1C[C@@]23C=CC(=O)[C@@](C)(CCC(=O)Nc4c(O)ccc(C(=O)O)c4O)C2C[C@@H]1CC3O", "note": "(stereo not given in full)", "activity change, negative = antiviral": "-4.04% (inactive)"}
{"smiles": "O=Cc1ccc2n1C[C@@]1(C[C@H](O)[C@H](O)CO1)OC2", "activity change, negative = antiviral": "-10.2% (inactive)"}
{"smiles": "Cc1cc(O)cc2oc(C[C@H](C)O)cc(=O)c12", "activity change, negative = antiviral": "-4.41% (inactive)"}
{"smiles": "COc1cc(/C=C/C(=O)O)ccc1O", "activity change, negative = antiviral": "4.02% (inactive)"}
{"smiles": "CS/C=C/C(N)=O", "activity change, negative = antiviral": "-3.88% (inactive)"}
{"smiles": "CN1CCc2cc3c(c4c2[C@H]1[C@@H](O)c1ccccc1-4)OCO3", "activity change, negative = antiviral": "1.31% (inactive)"}
{"smiles": "C1=C2CCCN[C@@H]2[C@@H]2CCN3CCCC[C@@H]3[C@H](C1)C2", "activity change, negative = antiviral": "-7.36% (inactive)"}
{"smiles": "COc1ccc2oc3c(OC)c(OC)c(OC)c(OC)c3c(=O)c2c1", "activity change, negative = antiviral": "-12.7% [at 9.14 µM] (inactive)"}
{"smiles": "C/C(=C\\[C@H](C)C(=O)CCCC1CC(=O)NC(=O)C1)[C@@H]1OC(=O)/C=C/CC/C=C/C[C@@H](O)[C@@H]1C", "activity change, negative = antiviral": "55.4% (inactive)"}
{"smiles": "C[C@@H]1C[C@H]2C[C@]3(CCCCN3C)[C@@H]3C[C@H]2[C@H](C1)N(C)C3", "activity change, negative = antiviral": "-3.23% (inactive)"}
{"smiles": "C/C(=C\\[C@H](C)C(=O)CCCC1CC(=O)NC(=O)C1)C(O)[C@@H](C)[C@H](O)C/C=C/CC/C=C/C(=O)O", "note": "(stereo not given in full)", "activity change, negative = antiviral": "-4.56% (inactive)"}
{"smiles": "CC12C[C@]3(O)O[C@@H](O1)[C@]1(COC(=O)c4ccccc4)[C@@H]3CC21OC1OC(CO)C(O)C(O)C1O", "note": "(stereo not given in full)", "activity change, negative = antiviral": "-8.93% (inactive)"}
{"smiles": "COc1ccc([C@@H]2c3cc(OC)c(OC)cc3C(=O)[C@H](C)C2C)cc1OC", "note": "(stereo not given in full)", "activity change, negative = antiviral": "5.82% [at 9.14 µM] (inactive)"}
{"smiles": "CNc1ccc(Cl)cc1C(=O)OC[C@]1(C)[C@H]2CC[C@]3(C)[C@@H](C[C@@H](OC)[C@H](C)[C@H]3C3=C(O)C(=O)OC3O)[C@]2(C)CC[C@H]1O", "note": "(stereo not given in full)", "activity change, negative = antiviral": "6.76% (inactive)"}
{"smiles": "C[C@@H](CCC[C@]1(C)C(=O)C=C[C@]23C[C@H]4C[C@H](O[C@@]4(C)C2)C31)C(=O)N[C@@H](CO)C(=O)O", "note": "(stereo not given in full)", "activity change, negative = antiviral": "1.62% (inactive)"}
{"smiles": "CC1(C)CCC[C@]2(C)[C@@H]1CC[C@@]13C[C@@H](CC[C@H]12)C(C)(O)C3", "note": "(stereo not given in full)", "activity change, negative = antiviral": "22.7% (inactive)"}
